PubChem BioAssay AID434926 (Sanford-Burnham Center for Chemical Genomics, 2010)
The list shows a part of the results. Values without a mark were called inactive. The source made the active and inactive calls.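 Rule for the calls: active = at least twofold enzyme activation in any of six single-dose repeats, which the averaged readout prints as negative percent; inactive = the rest.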

Biological target: Intestinal-type alkaline phosphatase (Homo sapiens) (UniProt P09923)
Experiment: human IAP activators, confirmation, biochemical, luminescence, single concentration, uHTS hits (AID 434926)
Conditions: purified IAP, CDP-Star luminescence, 30 min; at 8.3 µM; hits give low values

Chain of Intestinal-type alkaline phosphatase (Homo sapiens) (P09923 whole entry, looked up): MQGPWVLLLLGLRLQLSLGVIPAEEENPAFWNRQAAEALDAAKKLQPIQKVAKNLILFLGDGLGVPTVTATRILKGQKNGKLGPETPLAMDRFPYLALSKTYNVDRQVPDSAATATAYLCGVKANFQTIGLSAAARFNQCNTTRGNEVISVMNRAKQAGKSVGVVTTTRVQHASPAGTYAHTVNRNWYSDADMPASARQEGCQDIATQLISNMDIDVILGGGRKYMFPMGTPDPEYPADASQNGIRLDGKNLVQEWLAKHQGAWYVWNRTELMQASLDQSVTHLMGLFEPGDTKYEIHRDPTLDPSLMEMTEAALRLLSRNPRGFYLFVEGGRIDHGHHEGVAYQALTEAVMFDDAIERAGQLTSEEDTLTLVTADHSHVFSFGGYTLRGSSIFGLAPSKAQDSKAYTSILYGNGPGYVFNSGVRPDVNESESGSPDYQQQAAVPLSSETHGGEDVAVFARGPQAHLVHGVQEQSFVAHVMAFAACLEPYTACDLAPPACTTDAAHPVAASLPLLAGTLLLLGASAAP

SMILES	activation (%Activity, negative = activation)
Cc1cccc(NS(=O)(=O)c2cccc(C(=O)NNC(=O)c3ccccc3O)c2)c1	29.2%
CCCOCC(O)CC(CC)C(=O)NNC(=S)Nc1ccccc1 (stereo not drawn)	-138% (active)
Cc1ccc(NC(=O)c2cc(-c3ccccc3O)n[nH]2)cc1C	-1.54%
NC(=O)COc1ccc(NC(=O)c2ccccc2-c2ccccc2)cc1	9.49%
COc1cc(NC(=O)NCC2CCN(Cc3ccc(C)cc3)CC2)cc(OC)c1OC	-1.35%
COc1ccc(C(=O)NNc2cc(C)nc(NNC(=O)c3ccc(OC)cc3)n2)cc1	-9.79%
c1ccc(CSCCc2ccncc2)cc1	-33.2% (active)
CN1/C(=c2/s/c(=C3/C(=O)N(c4ccccc4)NC3=Nc3ccccc3)n(C)c2=O)C(C)(C)c2ccccc21	-2.61%
COc1cc(/C=C2/SC(=S)N(Cc3ccccc3)C2=O)cc(OC)c1O	3.41%
COc1cc(NC(=O)COC(=O)c2cnc(C)cn2)c(C)cc1[N+](=O)[O-]	6.98%
C[C@H](NC(=O)c1[nH]cnc1C(=O)Nc1nccs1)c1ccccc1	-3.71%
Cc1c(NC(=O)CN(C)CC(=O)Nc2ccc(F)c(F)c2F)c(=O)n(-c2ccccc2)n1C	-0.594%
C#CCOCCOCCOCCNc1nc(N2CCN(C(=O)CCCCCCCCCCNC(=O)[C@H]([C@@H](C)CC)n3cc(CCCCN=C(N)N)nn3)CC2)nc(N2CCN(C(=O)CCCCCCCCCCNC(=O)[C@H](CO)n3cc(CCCSC)nn3)CC2)n1	38.5%
